Our source for the inhibition values is ChEMBL document CHEMBL1961873, “Compounds: GSK PKIS; Assays: Nanosyn kinase panel” (2012).

For assay [1], the target named is T1, Serine/threonine-protein kinase Nek9 (Homo sapiens) (UniProt Q8TD19).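 Further: each value is a mean percent inhibition of NEK9.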
T1 sequence (whole entry): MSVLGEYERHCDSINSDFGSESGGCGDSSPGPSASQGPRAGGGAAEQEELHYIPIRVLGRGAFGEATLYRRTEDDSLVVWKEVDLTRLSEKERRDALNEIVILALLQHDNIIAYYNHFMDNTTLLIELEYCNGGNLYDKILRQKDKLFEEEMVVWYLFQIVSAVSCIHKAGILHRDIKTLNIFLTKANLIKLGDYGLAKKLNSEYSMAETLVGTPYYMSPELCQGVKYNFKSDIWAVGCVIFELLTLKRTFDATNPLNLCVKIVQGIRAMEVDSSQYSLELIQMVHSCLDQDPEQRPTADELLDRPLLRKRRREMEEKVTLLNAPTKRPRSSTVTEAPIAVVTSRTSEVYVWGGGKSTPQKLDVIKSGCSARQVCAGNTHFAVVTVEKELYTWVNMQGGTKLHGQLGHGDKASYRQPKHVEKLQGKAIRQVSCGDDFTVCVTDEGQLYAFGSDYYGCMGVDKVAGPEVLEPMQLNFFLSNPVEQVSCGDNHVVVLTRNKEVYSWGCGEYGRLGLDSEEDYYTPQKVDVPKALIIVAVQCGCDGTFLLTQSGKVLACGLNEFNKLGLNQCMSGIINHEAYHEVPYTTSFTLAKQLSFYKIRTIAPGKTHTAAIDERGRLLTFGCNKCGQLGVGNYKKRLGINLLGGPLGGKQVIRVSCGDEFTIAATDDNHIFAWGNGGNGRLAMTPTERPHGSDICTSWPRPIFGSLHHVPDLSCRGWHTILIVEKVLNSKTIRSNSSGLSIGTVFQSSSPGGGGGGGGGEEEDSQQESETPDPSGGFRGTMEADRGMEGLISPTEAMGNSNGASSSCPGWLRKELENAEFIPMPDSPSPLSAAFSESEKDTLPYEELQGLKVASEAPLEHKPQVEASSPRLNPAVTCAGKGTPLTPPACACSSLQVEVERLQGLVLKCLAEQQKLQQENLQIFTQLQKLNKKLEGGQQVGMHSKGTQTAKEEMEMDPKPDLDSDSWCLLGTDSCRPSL
As to conditions: at 1 µM.

In assay [2] the target is Serine/threonine-protein kinase PLK1 (Homo sapiens) (UniProt P53350). As to conditions: at 0.1 µM.
The target is the same in assay [3]. As to conditions: at 1 µM.
The target of assay [4] is T2, Dual specificity protein kinase TTK (Homo sapiens) (UniProt P33981).
T2 sequence (whole entry): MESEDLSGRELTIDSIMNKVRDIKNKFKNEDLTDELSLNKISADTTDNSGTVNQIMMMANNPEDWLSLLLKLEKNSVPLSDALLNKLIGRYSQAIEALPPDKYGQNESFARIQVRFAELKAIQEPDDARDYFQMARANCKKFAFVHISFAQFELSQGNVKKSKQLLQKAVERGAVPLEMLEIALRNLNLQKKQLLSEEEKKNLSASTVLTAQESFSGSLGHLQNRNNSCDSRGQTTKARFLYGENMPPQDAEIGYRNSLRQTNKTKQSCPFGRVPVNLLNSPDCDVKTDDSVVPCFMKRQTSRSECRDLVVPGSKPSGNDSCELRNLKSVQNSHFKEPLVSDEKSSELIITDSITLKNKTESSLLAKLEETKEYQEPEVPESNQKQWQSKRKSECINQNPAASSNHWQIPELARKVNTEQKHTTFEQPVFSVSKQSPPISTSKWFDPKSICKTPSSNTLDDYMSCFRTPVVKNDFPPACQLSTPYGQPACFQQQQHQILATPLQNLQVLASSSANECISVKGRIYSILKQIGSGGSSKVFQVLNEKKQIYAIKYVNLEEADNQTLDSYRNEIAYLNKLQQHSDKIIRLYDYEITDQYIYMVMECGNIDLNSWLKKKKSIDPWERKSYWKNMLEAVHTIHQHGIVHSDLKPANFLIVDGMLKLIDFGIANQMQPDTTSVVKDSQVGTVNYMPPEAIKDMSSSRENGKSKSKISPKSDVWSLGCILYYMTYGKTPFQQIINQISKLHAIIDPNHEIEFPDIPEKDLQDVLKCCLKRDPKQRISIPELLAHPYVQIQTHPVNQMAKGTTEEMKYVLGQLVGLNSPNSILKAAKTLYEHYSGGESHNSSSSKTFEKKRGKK
As to conditions: at 0.1 µM.

The test system of assay [5] is T3, Receptor-type tyrosine-protein kinase FLT3 (Homo sapiens), P36888 [D835Y].
T3 sequence (whole entry): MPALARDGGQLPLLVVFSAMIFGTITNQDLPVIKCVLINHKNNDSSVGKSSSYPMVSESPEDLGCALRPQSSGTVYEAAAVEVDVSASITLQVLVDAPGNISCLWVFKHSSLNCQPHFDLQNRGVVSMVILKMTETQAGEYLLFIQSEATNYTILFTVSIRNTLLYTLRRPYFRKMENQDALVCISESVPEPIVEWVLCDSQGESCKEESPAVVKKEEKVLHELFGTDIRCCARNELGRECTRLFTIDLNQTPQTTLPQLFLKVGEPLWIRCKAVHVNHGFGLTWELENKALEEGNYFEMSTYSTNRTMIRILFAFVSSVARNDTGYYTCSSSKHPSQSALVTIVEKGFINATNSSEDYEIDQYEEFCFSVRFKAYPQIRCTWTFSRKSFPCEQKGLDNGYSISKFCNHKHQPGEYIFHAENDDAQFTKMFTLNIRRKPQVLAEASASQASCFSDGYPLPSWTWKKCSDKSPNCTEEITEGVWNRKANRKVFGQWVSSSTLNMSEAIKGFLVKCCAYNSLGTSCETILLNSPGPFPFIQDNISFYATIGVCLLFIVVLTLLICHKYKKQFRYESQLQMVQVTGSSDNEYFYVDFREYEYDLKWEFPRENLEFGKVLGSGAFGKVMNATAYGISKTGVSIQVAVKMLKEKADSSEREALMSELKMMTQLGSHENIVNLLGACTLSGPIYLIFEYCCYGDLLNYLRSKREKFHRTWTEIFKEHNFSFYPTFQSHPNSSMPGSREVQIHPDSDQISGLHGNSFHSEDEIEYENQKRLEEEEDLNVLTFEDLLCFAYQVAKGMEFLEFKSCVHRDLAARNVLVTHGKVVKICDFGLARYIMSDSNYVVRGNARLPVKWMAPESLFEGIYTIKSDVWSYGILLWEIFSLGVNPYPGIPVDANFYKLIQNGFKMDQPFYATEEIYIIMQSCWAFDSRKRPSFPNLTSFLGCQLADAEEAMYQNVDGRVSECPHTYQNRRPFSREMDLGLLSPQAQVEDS
As to conditions: at 1 µM.

Assay [6] concerns the target Vascular endothelial growth factor receptor 3 (Homo sapiens) (UniProt P35916). As to conditions: at 0.1 µM.
The target is the same in assay [7]. As to conditions: at 1 µM.
Assay [8] has as its target Macrophage colony-stimulating factor 1 receptor (Homo sapiens) (UniProt P07333). As to conditions: at 0.1 µM.
For assay [9] the target is unchanged. As to conditions: at 1 µM.
The target of assay [10] is Tyrosine-protein kinase Fyn (Homo sapiens) (UniProt P06241). As to conditions: at 0.1 µM.
Assay [11] shares this target. As to conditions: at 1 µM.
Assay [12] deals with Tyrosine-protein kinase HCK (Homo sapiens) (UniProt P08631). As to conditions: at 0.1 µM.
Assay [13] shares this target. As to conditions: at 1 µM.
Assay [14] addresses Insulin-like growth factor 1 receptor (Homo sapiens) (UniProt P08069). As to conditions: at 0.1 µM.
Assay [15] shares this target. As to conditions: at 1 µM.
The target of assay [16] is Insulin receptor (Homo sapiens) (UniProt P06213). As to conditions: at 0.1 µM.
For assay [17] the target is unchanged. As to conditions: at 1 µM.
The target of assay [18] is Insulin receptor-related protein (Homo sapiens) (UniProt P14616). As to conditions: at 0.1 µM.
The target is the same in assay [19]. As to conditions: at 1 µM.
In assay [20] the target is T4, Tyrosine-protein kinase ITK/TSK (Homo sapiens) (UniProt Q08881).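 Further: mean percent inhibition of ITK from the GSK PKIS screen.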
T4 sequence (whole entry): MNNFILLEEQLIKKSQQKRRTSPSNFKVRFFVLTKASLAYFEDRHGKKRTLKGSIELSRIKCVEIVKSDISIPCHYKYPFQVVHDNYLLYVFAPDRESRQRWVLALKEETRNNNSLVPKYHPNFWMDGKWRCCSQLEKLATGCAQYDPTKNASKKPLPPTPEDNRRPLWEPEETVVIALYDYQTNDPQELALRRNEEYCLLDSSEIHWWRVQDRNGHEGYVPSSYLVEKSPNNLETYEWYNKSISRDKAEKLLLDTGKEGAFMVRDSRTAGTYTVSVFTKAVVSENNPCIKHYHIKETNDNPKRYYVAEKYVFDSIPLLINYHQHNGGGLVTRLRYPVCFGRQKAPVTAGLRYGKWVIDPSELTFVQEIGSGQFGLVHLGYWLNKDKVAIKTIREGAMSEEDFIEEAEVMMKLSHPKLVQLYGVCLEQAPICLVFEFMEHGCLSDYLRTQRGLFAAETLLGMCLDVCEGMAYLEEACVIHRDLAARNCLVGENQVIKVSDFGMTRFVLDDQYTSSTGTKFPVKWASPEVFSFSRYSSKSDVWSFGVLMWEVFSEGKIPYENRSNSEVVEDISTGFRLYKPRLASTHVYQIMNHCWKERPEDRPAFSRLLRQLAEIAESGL
As to conditions: at 0.1 µM.

The structures appear in SMILES notation. Where “and” joins values, the source holds several entries; their conditions need not be identical. Equal values may be shown once.

Serine/threonine-protein kinase PLK1 (Homo sapiens), sequence (P53350 whole entry): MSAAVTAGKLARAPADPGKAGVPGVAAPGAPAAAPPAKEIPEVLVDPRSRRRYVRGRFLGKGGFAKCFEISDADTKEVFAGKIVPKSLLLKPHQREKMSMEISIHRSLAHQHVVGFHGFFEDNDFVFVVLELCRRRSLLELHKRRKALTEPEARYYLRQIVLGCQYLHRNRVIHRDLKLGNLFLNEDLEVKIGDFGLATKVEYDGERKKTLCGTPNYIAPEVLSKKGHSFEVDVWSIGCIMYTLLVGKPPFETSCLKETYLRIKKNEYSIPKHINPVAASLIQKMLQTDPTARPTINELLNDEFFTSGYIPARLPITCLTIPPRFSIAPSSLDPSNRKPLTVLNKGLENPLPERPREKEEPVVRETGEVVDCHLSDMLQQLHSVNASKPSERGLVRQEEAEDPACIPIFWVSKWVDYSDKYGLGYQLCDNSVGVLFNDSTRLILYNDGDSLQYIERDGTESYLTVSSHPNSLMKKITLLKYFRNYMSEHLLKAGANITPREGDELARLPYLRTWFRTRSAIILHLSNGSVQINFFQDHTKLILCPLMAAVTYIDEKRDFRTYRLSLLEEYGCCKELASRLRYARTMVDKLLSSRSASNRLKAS
Vascular endothelial growth factor receptor 3 (Homo sapiens), sequence (P35916 whole entry): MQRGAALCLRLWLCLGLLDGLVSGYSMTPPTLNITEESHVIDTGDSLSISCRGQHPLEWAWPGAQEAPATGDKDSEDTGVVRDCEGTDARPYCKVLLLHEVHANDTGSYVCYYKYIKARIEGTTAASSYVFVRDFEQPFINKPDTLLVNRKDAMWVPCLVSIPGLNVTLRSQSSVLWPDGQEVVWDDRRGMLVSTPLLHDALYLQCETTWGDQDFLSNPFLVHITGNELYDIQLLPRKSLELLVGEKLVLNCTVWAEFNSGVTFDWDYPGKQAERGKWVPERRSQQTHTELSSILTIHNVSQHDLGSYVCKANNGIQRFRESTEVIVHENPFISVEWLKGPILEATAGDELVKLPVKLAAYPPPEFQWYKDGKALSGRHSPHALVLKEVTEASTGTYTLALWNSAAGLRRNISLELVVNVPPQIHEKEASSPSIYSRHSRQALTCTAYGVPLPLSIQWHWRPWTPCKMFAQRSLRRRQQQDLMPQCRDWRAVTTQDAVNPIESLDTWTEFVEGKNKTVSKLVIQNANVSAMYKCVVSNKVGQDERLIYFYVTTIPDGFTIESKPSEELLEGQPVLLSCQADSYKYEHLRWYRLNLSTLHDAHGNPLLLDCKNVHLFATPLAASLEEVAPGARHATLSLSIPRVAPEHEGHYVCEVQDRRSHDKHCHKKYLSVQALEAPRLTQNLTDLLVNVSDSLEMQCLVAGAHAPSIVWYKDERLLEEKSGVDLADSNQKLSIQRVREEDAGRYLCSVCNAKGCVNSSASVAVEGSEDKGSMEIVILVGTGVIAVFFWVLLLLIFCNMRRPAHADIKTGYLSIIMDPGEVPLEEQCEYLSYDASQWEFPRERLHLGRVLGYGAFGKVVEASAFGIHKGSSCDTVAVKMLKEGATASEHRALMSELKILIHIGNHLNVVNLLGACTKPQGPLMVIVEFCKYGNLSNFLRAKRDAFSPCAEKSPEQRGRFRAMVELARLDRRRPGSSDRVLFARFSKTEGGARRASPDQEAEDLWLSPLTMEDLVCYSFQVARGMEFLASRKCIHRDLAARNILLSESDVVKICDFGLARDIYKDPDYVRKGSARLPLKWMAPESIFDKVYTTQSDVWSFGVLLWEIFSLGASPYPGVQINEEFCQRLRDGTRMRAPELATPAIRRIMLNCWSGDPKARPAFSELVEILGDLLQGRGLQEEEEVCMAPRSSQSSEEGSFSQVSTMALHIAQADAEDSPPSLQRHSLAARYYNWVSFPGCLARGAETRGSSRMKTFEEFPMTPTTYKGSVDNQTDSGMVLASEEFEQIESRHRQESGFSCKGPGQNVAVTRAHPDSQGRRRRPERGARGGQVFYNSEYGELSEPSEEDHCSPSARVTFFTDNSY
Macrophage colony-stimulating factor 1 receptor (Homo sapiens), sequence (P07333 whole entry): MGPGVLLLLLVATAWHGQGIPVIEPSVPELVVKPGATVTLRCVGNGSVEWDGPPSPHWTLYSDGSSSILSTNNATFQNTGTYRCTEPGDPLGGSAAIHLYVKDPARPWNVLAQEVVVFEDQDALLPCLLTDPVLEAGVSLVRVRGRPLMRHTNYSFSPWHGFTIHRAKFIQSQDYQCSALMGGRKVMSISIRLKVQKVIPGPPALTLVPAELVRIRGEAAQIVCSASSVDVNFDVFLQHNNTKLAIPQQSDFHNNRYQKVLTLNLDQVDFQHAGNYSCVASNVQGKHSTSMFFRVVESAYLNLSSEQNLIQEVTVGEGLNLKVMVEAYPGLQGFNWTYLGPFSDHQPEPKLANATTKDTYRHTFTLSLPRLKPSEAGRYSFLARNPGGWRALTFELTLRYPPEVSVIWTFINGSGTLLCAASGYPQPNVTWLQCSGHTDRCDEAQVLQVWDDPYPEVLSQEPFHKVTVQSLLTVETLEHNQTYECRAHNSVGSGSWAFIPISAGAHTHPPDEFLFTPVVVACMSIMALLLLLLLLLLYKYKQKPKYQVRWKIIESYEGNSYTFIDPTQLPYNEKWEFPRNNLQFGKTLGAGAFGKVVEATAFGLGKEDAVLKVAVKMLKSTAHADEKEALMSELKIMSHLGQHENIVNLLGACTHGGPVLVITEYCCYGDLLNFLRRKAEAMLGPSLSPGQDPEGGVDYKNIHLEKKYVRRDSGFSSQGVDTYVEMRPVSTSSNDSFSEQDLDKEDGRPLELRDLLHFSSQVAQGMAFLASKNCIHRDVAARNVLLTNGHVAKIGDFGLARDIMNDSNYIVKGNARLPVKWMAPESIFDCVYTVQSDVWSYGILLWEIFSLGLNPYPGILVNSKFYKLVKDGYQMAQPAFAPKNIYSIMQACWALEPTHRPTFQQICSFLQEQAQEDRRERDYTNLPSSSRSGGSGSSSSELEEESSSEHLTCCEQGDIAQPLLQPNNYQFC
Tyrosine-protein kinase Fyn (Homo sapiens), sequence (P06241 2-537 limits assumed): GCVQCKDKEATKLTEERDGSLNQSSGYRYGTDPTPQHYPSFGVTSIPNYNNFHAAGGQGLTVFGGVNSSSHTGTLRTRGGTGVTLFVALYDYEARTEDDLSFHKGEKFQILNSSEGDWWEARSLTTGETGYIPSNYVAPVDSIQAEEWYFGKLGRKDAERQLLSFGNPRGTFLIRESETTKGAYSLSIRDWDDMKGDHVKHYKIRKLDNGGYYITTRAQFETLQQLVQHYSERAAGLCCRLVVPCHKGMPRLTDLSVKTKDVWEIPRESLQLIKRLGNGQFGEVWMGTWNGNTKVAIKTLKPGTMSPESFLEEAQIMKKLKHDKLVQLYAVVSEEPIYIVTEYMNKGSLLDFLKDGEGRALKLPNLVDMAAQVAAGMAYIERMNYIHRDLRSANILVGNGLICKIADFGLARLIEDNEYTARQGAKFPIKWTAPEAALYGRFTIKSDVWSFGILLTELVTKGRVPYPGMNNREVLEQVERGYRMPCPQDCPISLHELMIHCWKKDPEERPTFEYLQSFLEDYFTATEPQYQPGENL
Insulin receptor (Homo sapiens), sequence (P06213 28-758 limits assumed): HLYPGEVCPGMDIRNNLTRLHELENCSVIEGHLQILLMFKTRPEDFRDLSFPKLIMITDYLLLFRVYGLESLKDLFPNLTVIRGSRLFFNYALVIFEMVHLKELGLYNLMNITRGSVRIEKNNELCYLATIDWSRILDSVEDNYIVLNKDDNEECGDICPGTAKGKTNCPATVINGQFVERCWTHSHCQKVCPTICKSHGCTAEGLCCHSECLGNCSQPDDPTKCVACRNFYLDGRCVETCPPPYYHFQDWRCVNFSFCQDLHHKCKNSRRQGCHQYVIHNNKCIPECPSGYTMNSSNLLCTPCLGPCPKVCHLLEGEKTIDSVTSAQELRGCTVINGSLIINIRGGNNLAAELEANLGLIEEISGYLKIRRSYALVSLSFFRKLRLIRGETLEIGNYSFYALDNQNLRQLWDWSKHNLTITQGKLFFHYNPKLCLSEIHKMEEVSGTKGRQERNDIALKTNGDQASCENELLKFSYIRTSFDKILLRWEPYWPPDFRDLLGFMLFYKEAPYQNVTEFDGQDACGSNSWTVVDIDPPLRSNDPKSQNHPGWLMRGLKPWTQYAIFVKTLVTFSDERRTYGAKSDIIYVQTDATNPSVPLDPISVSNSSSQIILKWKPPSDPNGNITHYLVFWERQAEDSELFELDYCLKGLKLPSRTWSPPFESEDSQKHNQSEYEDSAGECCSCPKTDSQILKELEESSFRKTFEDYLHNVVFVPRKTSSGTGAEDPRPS
Insulin receptor (Homo sapiens), sequence (P06213 763-1382 limits assumed): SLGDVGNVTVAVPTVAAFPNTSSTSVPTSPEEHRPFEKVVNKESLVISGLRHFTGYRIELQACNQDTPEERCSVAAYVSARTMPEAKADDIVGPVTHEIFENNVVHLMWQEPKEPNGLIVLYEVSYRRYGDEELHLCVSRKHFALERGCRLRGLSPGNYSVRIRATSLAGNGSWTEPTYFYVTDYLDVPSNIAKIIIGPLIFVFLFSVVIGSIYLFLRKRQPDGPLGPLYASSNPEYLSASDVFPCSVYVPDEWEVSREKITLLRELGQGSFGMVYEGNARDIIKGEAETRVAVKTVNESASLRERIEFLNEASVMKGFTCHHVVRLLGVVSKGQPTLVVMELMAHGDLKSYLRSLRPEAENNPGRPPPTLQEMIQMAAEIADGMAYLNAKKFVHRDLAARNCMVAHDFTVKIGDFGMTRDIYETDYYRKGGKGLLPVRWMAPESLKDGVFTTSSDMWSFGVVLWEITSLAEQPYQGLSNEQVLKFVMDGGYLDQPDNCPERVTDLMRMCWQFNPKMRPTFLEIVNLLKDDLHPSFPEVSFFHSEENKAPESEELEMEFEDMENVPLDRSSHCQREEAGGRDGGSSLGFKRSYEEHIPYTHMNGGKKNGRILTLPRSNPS

As to `COC(=O)Nc1nc2ccc(Oc3ccc(NC(=O)Nc4cc(C(F)(F)F)ccc4F)cc3)cc2s1`, the inhibition in assay [1] was -3.04%; in assay [2], 1.23%; in [3], 0.38%; in assay [4] it was 0.59%; in [5] it was 13.5%; in assay [6] it was 10.4%. The inhibition in assay [7] was determined as 52.8%; in [8], 2.52%; in assay [9], 39.1%; in assay [10], 6.49%; in [11], 21.1%; in assay [12] it was 8.79%. Also, the inhibition in assay [13] is 28.3%; in assay [14], -0.75%; in assay [15] it was 1.6%; in assay [16], 1.59%; in [17] it was 3.09%; in [18] it was -2.9%. Moreover, the inhibition in assay [19] is -1.09%; in assay [20] it was 1.03%.
For `COc1cccc(-n2ncc3c(N/N=C/c4ccc(C(=O)NCCN(C)C)cc4)ncnc32)c1`, the inhibition in assay [1] stood at 1.36%; in assay [2], 1.5%; in [3], 2.1%; in assay [4], 3.48%; in assay [5] it was 76%; in assay [6], 12.1%. Besides, the inhibition in assay [7] worked out at 53.5%; in assay [8], 6.78%; in [9], 37.8%; in assay [10] it was 48.6%; in assay [11] it was 84.5%; in assay [12] it was 23.1%. For the same molecule, the inhibition in [13] is 68.8%; in [14], 3.78%; in assay [15], 4.69%; in [16], 0.94%; in [17] it was 1.97%; in [18], 5.09%. Further, the values for the inhibition in assay [19] and in assay [20] were 1.31% and 2.07%, respectively.
Consider `CCN1CCC(C(=O)Nc2n[nH]c3nnc(-c4cccc(F)c4F)cc23)CC1`, for which the inhibition was 3.91% in assay [1]; -0.35% in assay [2]; -0.89% in assay [3]; -0.14% in [4]; 1.33% in assay [5]; 1.09% in [6]. The inhibition is 0.68% in assay [7]; -1.42% in assay [8]; 7.94% in assay [9]; 1.4% in assay [10]; 0.66% in assay [11]; 0.33% in assay [12]. Further, the inhibition in assay [13] is 0.65%; in [14], -0.72%; in assay [15] it was -1.06%; in assay [16], -0.08%; in assay [17], 1.38%; in assay [18] it was -1.17%. In addition, the figures for the inhibition in [19] and in assay [20] were -1.67% and 0.47%, respectively.
For the molecule `CC1(C)CC(n2cnc(-c3ccc(F)cc3)c2-c2ccnc(N)n2)CC(C)(C)N1`, the inhibition is 2.47% in assay [1]; 2.09% in [2]; 0.76% in assay [3]; -0.55% in assay [4]; 0.24% in assay [5]; 3.06% in [6]. Further, the inhibition in [7] was found to be 2.77%; in assay [8] it was 1.31%; in assay [9] it was 0.54%; in [10], 1.49%; in [11] it was 2.65%; in [12] it was 2.18%. Besides, the inhibition is 3.22% in [13]; 1.3% in assay [14]; 3.3% in assay [15]; 4.97% in [16]; 4.07% in assay [17]; -0.08% in [18]. Moreover, the values for the inhibition in [19] and in assay [20] were -1.13% and 0.29%, respectively.
In the case of `CN1CCC(C(=O)Nc2n[nH]c3nc(-c4ccc(O)cc4)c(Br)cc23)CC1`, the inhibition in assay [1] is 13.7% and 6.47%; in assay [2] it was 6% and 2.01%; in [3], 2.87% and 3.17%; in [4] it was 16.1% and 0.86%; in [5] it was 1.05% and 6.99%; in assay [6] it was -8.86% and 1.93%. The inhibition was 2.2% in assay [7]; -1.7% and 0.14% in assay [8]; 0.92% and 5.04% in assay [9]; 0.13% and 0.97% in assay [10]; 2.18% and 4.52% in assay [11]; 3.06% and 2.78% in assay [12]. Besides, the inhibition is 6.08% and 4.64% in assay [13]; -4.96% and 3.55% in assay [14]; -5.49% and 3.41% in assay [15]; 5.36% and 4.34% in assay [16]; 4.73% and 6.55% in assay [17]; 2.54% and -0.17% in assay [18]. Moreover, the inhibition is 2.5% and 1.64% in assay [19]; -2.09% and 0.57% in [20].

A word on the inhibition: it is the relative decrease from the control value, in per cent.
